About 83,000 compounds went through this panel and 20% of them were active in at least one assay; those are over-represented in the sample as a whole.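 48-hour exposure, single concentration, 96-well plates; percent growth endpoint where 0 means no net growth. Active: below 10.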 Unmarked numbers belong to inactive results. Calls of active or inactive are those of the source.
Each compound was assayed on HL-60(TB) leukemia (assay: NCI-60 one-dose screen, 48 h (100 = growth as untreated, 0 = no growth, -100 = all killed)). Conditions: 10 µM unless noted.

Compound | growth
CCc1nc(C)cn1C(=O)OCc1nc2nc(Cl)nc(N3CCOCC3)c2[nH]1 | -23.1% (active)
O=C(Cn1cc(COc2ncnc3c2cnn3-c2ccccc2)nn1)Nc1cccc2ccccc12 | 101%
COC(=O)C1OC1c1cc([N+](=O)[O-])ccc1OC (stereo not drawn) | 99.1%
